In PubChem BioAssay (NCATS):
Results filed as inconclusive are left out. Entries that show only a call come without a potency. Calls of active or inactive are those of the source. Calls follow the shape of the dose curve; as a rule, active = well fitted curve in the direction sought with a large enough effect; inconclusive = small, poorly fitted or top-dose-only effect, or another doubt; inactive = no such curve, though single readings can be large; an effect the other way counts as inactive or inconclusive.

Experiments:
[1] = test system: Zika virus NS2B-NS3 protease (linked construct); test: Primary screen NINDS Rhodamine qHTS for Zika virus inhibitors (AID 1347160); details: purified NS2B-NS3 protease, Rhodamine110 substrate fluorescence; series mostly up to 57.1 µM; also: nearly all actives have a fitted effect of over 55% in size
How it was run: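 Kinetic fluorescence (Ex 480 nm, Em 540 nm) over 15 min with 1.5 microM Rhodamine110 peptide and 25 nM linked protease.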

[2] = target: Lysine-specific demethylase 5B (Homo sapiens) (UniProt Q9UGL1); test: Optimization screen for KDM5B Histone Demethylases FDH coupled qHTS against the LOPAC library (AID 1347166); details: KDM5B demethylation, FDH-coupled NADH fluorescence (FDH is formaldehyde dehydrogenase); series mostly up to 57.5 µM
Lysine-specific demethylase 5B (Homo sapiens), sequence (Q9UGL1 whole entry, looked up): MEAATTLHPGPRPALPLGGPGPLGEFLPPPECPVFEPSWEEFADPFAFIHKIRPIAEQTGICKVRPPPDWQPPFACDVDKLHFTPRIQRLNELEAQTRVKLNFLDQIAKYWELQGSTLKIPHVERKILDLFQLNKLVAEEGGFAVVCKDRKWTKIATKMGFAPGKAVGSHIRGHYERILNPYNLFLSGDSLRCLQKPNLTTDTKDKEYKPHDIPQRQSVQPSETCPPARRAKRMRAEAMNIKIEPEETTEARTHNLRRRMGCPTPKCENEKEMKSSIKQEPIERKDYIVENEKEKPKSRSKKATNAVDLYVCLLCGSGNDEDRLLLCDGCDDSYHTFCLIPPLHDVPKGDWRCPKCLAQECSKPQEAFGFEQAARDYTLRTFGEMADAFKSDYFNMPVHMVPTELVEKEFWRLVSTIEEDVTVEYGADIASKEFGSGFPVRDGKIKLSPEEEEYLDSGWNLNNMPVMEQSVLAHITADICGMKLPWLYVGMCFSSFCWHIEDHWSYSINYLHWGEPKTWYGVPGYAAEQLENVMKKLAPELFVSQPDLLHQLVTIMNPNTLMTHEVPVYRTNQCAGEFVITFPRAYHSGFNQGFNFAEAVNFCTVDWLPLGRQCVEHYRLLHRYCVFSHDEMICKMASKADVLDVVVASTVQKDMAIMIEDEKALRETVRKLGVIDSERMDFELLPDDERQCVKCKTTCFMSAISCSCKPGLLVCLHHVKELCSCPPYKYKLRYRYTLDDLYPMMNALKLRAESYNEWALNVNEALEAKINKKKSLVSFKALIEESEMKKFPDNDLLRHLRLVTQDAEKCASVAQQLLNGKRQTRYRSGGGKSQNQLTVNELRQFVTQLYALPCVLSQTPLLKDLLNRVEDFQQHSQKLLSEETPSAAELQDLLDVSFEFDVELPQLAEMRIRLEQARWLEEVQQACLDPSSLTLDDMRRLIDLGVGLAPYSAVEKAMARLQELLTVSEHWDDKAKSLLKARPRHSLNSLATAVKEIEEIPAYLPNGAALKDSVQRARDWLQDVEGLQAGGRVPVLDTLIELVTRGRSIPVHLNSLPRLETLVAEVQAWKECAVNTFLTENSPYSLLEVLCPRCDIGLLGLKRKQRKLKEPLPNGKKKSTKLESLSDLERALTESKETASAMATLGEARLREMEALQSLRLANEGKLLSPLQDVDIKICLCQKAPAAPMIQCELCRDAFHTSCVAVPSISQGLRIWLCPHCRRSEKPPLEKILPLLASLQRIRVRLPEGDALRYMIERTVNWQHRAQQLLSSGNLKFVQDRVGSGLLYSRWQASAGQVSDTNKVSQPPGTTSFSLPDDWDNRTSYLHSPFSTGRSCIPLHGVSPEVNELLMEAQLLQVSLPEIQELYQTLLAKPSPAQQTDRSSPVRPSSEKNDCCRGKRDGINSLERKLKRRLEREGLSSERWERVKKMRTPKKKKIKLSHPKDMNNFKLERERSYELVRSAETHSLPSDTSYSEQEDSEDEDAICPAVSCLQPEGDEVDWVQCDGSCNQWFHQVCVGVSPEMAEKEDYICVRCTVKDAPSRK
How it was run: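 KDM5BDeltaAP (200nM final) preincubated 10 min with compound, then 12.5uM H3K4Me3, 25uM a-ketoglutarate, ascorbate, Fe(II), NAD+ and FDH added; 50mM HEPES pH 7.5, 0.01% Tween-20. NADH fluorescence (340/450 nm) change over 30 min, room temperature.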

[3] = Vero cells viability qHTS for Zika virus inhibitors (AID 1347167); details: cytotoxicity counter-screen (Zika); series mostly up to 45.9 µM
How it was run: (§1)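 Compounds were tested in concentration series on cells grown in DMEM containing 4% FBS. After 24 to 48 hours, cellular ATP was measured by luminescence with CellTiter Glo.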

[4] = HepG2 cells viability qHTS for Zika virus inhibitors (AID 1347168); details: Zika counter-screen; series mostly up to 45.9 µM
How it was run: as §1

[5] = Tertiary RLuc qRT-PCR qHTS assay for Zika virus inhibitors (AID 1347169); details: infected Vero cells, reporter luminescence, 48-72 h; series mostly up to 45.9 µM; also: top concentration of the series differs between compounds; nearly all actives have a fitted effect of over 55% in size
How it was run: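 Orthogonal cell-based readout: luminescence measured 1-1.5 hrs after adding live-cell Renilla substrate to Vero cells that had been infected with ZIKV-RLuc (MOI 1-2) post-compound, incubated 48-72 hrs at 37 degrees C.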

Cc1nnc(C[C@@H]2C=C(c3ccc(Cl)cc3)c3ccccc3-n3c(C)nnc32)o1
Potency [1]: inactive

C/C=C(\C)C(=O)O[C@H]1C=C(CO)C(=O)[C@H](OC(C)=O)[C@H]1C(C)C
Potency [1]: inactive

O=C(NCCCc1ccccc1)C1CCC(CNS(=O)(=O)c2cccc3nsnc23)CC1 (stereo not given)
Potency [1]: inactive

O=C(Nc1ccc(C(O)(C(F)(F)F)C(F)(F)F)cc1)c1ccc(C(F)(F)F)cc1
Potency [1]: inactive

NCCCC(=O)O
outcome [2]: inactive

CN[C@H]1CC[C@@H](c2ccc(Cl)c(Cl)c2)c2ccccc21
outcome [2]: inactive

CCC(CC)(NC(=O)C(C)C)C(=O)N[C@@H](CCCN=C(N)N)C(=O)NC1(C(=O)NC(c2ccc(F)cc2)c2ccc(F)cc2)CCCC1
outcome [3]: inactive
outcome [4]: inactive
Potency [5]: inactive

COc1ccc(CCO[C@@H]2O[C@H](CO[C@H]3OC[C@](O)(CO)[C@H]3O)[C@@H](OC(=O)/C=C/c3ccc(O)c(O)c3)[C@H](O[C@@H]3O[C@@H](C)[C@H](O)[C@@H](O)[C@H]3O)[C@H]2O)cc1OC
Potency [5]: inactive
